Several values for one entry are separate records, joined by “and”; a condition that tells them apart may be missing. Identical values can stand only once. Records with an inconclusive call do not appear. Activity calls are given as the source filed them.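 Rule for the calls, unless noted: active = normalized viability below 100% at a tested concentration; inactive = the rest.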
Key:
[1] = growth inhibition of DIPG glioma cells, dose response, cell-based, SU-DIPG-XVII, MIPE5.0, CellTiter-Glo, qHTS (AID 1347060; cut-off not given, nearly all actives have AC50 up to about 26 µM;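 for AC50: cells exposed to compound for 48 hours before viability readout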); settings: SU-DIPG-XVII viability, CellTiter-Glo ATP luminescence
[2] = growth inhibition of DIPG glioma cells, dose response, cell-based, JHH-DIPG-1, MIPE4.0, CellTiter-Glo, qHTS (AID 1347062; cut-off not given, nearly all actives have AC50 up to about 27 µM;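 note: cells exposed to compound for two days before readout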); settings: JHH-DIPG-1 viability, CellTiter-Glo ATP luminescence
[3] = viability loss in pontine glioma line – cell-based, SU-DIPG-XXV, MIPE5.0, CellTiter-Glo, qHTS, dose response (AID 1347065; cut-off not given, nearly all actives have AC50 up to about 26 µM;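 note: cells exposed to compound for 48 hours before ATP readout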); settings: CellTiter-Glo ATP luminescence
[4] = JHH-DIPG-1 glioma cell viability, MIPE5.0 library, CellTiter-Glo luminescence, qHTS (AID 1347067; cut-off not given, nearly all actives have AC50 up to about 26 µM;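 note: cells exposed to compound for 48 hours before readout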); settings: JHH-DIPG-1 glioma viability, CellTiter-Glo ATP luminescence
[5] = modifiers of HSF1 nuclear foci, imaging, Selleck Cancer Library (AID 1347162; in the data active = plate-normalised HSF1 focus index below about 0.46); settings: human cells, at 10 µM; SSMD: measured here: HSF1 foci SSMD mean; cell count: measured here: cell number; plate-normalised HSF1 focus index: stronger effect = lower value
[6] = ovarian cancer cell viability with rucaparib, profiling panel, oncology-focused library, rucaparib conditional (AID 1508598); settings: patient-derived ovarian cancer cells, CellTiter-Glo viability, 144 h, stronger effect = lower value
[7] = growth inhibition of DIPG glioma cells, dose response, cell-based, SU-DIPG-IV, MIPE4.0, CellTiter-Glo, qHTS (AID 1347063; cut-off not given, nearly all actives have AC50 up to about 30 µM;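 note: compound exposure lasted 48 hours before the viability readout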); settings: SU-DIPG-IV viability, CellTiter-Glo ATP luminescence
[8] = growth inhibition of DIPG glioma cells, dose response, cell-based, SU-DIPG-XIII, MIPE5.0, CellTiter-Glo, qHTS (AID 1347064; cut-off not given, nearly all actives have AC50 up to about 23 µM;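 for AC50: cells exposed to compound for 48 hours before the viability read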); settings: SU-DIPG-XIII viability, CellTiter-Glo ATP luminescence
[9] = SU-DIPG-XXV glioma cell viability, MIPE5.0 library, qHTS (AID 1347068; cut-off not given, nearly all actives have IC50 up to about 30 µM;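 for IC50: cells exposed to compound for 48 hours before viability readout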)
[10] = sensitizers of A549 cells to miR-34 induction, primary screen, imaging, A549 dox-inducible miR-34, nuclei and caspase counts (AID 1347080;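 active = compounds whose cell count with miR-34 switched on is under 0.7 times the count with it off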); settings: A549 miR-34 inducible, Hoechst nuclei count, 48 h
[11] = survival rescue of mitochondrial mutant cells in low glucose, primary screen, MELAS cybrids, Rieske KO mouse fibroblasts, CellTiter-Glo (AID 1508586;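 active = mean z-score across replicates of 1.96 or higher in either the MELAS or the Rieske mutant cell line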;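 note: z relative to plate mean and SD of compound and empty wells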)
[12] = SU-DIPG-VI glioma cell viability, MIPE4.0 library, CellTiter-Glo luminescence, qHTS (AID 1347066; cut-off not given, nearly all actives have AC50 up to about 30 µM;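 note: cells exposed to compound for 48 hours before readout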); settings: CellTiter-Glo ATP luminescence
[13] = at 0.000305 µM, OCI-C5x cells, with rucaparib 10 µM, 100% = cells with rucaparib alone
[14] = at 0.000305 µM, OCI-C5x cells, without rucaparib
[15] = at 0.000305 µM, OCI-P5x cells, with rucaparib 20 µM, 100% = cells with rucaparib alone
[16] = at 0.000305 µM, OCI-P5x cells, without rucaparib
[17] = at 0.00122 µM, OCI-C5x cells, with rucaparib 10 µM, 100% = cells with rucaparib alone
[18] = at 0.00122 µM, OCI-C5x cells, without rucaparib
[19] = at 0.00122 µM, OCI-P5x cells, with rucaparib 20 µM, 100% = cells with rucaparib alone
[20] = at 0.00122 µM, OCI-P5x cells, without rucaparib
[21] = at 0.00488 µM, OCI-C5x cells, with rucaparib 10 µM, 100% = cells with rucaparib alone
[22] = at 0.00488 µM, OCI-C5x cells, without rucaparib
[23] = at 0.00488 µM, OCI-P5x cells, with rucaparib 20 µM, 100% = cells with rucaparib alone
[24] = at 0.00488 µM, OCI-P5x cells, without rucaparib
[25] = at 0.0195 µM, OCI-C5x cells, with rucaparib 10 µM, 100% = cells with rucaparib alone
[26] = at 0.0195 µM, OCI-C5x cells, without rucaparib
[27] = at 0.0195 µM, OCI-P5x cells, with rucaparib 20 µM, 100% = cells with rucaparib alone
[28] = at 0.0195 µM, OCI-P5x cells, without rucaparib
[29] = at 0.0781 µM, OCI-C5x cells, with rucaparib 10 µM, 100% = cells with rucaparib alone
[30] = at 0.0781 µM, OCI-C5x cells, without rucaparib
[31] = at 0.0781 µM, OCI-P5x cells, with rucaparib 20 µM, 100% = cells with rucaparib alone
[32] = at 0.0781 µM, OCI-P5x cells, without rucaparib
[33] = at 0.313 µM, OCI-C5x cells, with rucaparib 10 µM, 100% = cells with rucaparib alone
[34] = at 0.313 µM, OCI-C5x cells, without rucaparib
[35] = at 0.313 µM, OCI-P5x cells, with rucaparib 20 µM, 100% = cells with rucaparib alone
[36] = at 0.313 µM, OCI-P5x cells, without rucaparib
[37] = at 1.25 µM, OCI-C5x cells, with rucaparib 10 µM, 100% = cells with rucaparib alone
[38] = at 1.25 µM, OCI-C5x cells, without rucaparib
[39] = at 1.25 µM, OCI-P5x cells, with rucaparib 20 µM, 100% = cells with rucaparib alone
[40] = at 1.25 µM, OCI-P5x cells, without rucaparib
[41] = at 5 µM, OCI-C5x cells, with rucaparib 10 µM, 100% = cells with rucaparib alone
[42] = at 5 µM, OCI-C5x cells, without rucaparib
[43] = at 5 µM, OCI-P5x cells, with rucaparib 20 µM, 100% = cells with rucaparib alone
[44] = at 5 µM, OCI-P5x cells, without rucaparib
[45] = stronger effect = lower value, cell number ratio, induced over uninduced
[46] = measured here: relative caspase fold change +Dox/-Dox
[47] = measured here: total cells with miR-34 induction, stronger effect = lower value
[48] = measured here: total cells without miR-34 induction
[49] = MELAS cybrid survival, CellTiter-Glo 48 h, stronger effect = higher value
[50] = Rieske KO mouse fibroblast survival, CellTiter-Glo 72 h

Cc1cnc(NC(=O)Nc2cc(Br)c(C)cc2OC[C@@H]2CNCCO2)cn1
active: AC50 [1] 8.33 µM | AC50 [2] 1.18 µM | AC50 [3] 8.33 µM | AC50 [4] 20.9 µM | viability [6, 15] 65.9% | viability [6, 16] 19.8% | viability [6, 17] 84.2% | viability [6, 18] 88.9% | viability [6, 19] 47.7% | viability [6, 20] 17.5% | viability [6, 31] 92.1% | viability [6, 33] 96% | viability [6, 34] 98% | viability [6, 35] 73.6% | viability [6, 36] 94.9% | viability [6, 37] 60.4% | viability [6, 38] 71.2% | viability [6, 39] 43% | viability [6, 40] 85.9% | viability [6, 41] 3.26% | viability [6, 42] 46.4% | viability [6, 43] 0.466% | viability [6, 44] 7.42%
inactive: plate-normalised HSF1 focus index [5] 1.16 | viability [6, 13] 111% | viability [6, 14] 118% | viability [6, 21] 103% | viability [6, 22] 121% | viability [6, 23] 114% | viability [6, 24] 109% | viability [6, 25] 109% | viability [6, 26] 113% | viability [6, 27] 107% | viability [6, 28] 104% | viability [6, 29] 102% | viability [6, 30] 117% | viability [6, 32] 105%
3.14: SSMD [5]
6470: cell count [5]

CNc1nccc(-c2cccnc2Oc2cc(C(=O)Nc3cccc(C(F)(F)F)c3)ccc2C)n1
active: AC50 [1] 3.72 µM | AC50 [7] 13.2 µM | AC50 [8] 5.9 µM | AC50 [3] 5.9 µM | IC50 [9] 13.2 µM

CCC(=C/[C@H](C)C/C=C/C(C)=C/[C@@H](C)C(=O)[C@@H](C)[C@H](O)[C@@H](C)C/C(C)=C/C(=O)O)/C=C/[C@@H]1OC(=O)C=C[C@@H]1C
active: AC50 [1] 0.00296 µM | AC50 [7] 0.0139 µM | AC50 [3] 0.00209 µM | AC50 [4] 18.6 µM | IC50 [9] 0.833 µM

O=C(Nc1ccc(OC(F)(F)Cl)cc1)c1cnc(N2CC[C@@H](O)C2)c(-c2ccn[nH]2)c1
inactive: outcome [8]
active: AC50 [1] 23.5 µM

O=C(Nc1nc2cccc(-c3ccc(CN4CCS(=O)(=O)CC4)cc3)n2n1)C1CC1
6810: cell count [10, 48]
0.426: fold change [10, 46]
-1.33: z-score [11, 50]
inactive: fold change [10, 45] 0.924 | z-score [11, 49] -0.57
6290: cell count [10, 47]
active: AC50 [1] 14.8 µM | AC50 [7] 29.6 µM | AC50 [3] 9.34 µM

CNC(=O)c1cc(COc2nnc(Nc3ccc(Cl)cc3)c3ccoc23)ccn1
4310: cell count [5]
5140: cell count [10, 47]
0.896: fold change [10, 46]
0.512: z-score [11, 50]
inactive: fold change [10, 45] 0.883 | z-score [11, 49] -0.151 | viability [6, 13] 113% | viability [6, 14] 111% | viability [6, 15] 105% | viability [6, 16] 114% | viability [6, 17] 109% | viability [6, 18] 117% | viability [6, 19] 102% | viability [6, 20] 109% | viability [6, 21] 108% | viability [6, 22] 113% | viability [6, 23] 102% | viability [6, 24] 108% | viability [6, 25] 105% | viability [6, 26] 105% | viability [6, 27] 104% | viability [6, 28] 109% | viability [6, 29] 109% | viability [6, 30] 110% | viability [6, 31] 101% | viability [6, 32] 109% | viability [6, 33] 108% | viability [6, 34] 113% | viability [6, 35] 103% | viability [6, 36] 111% | viability [6, 37] 106% | viability [6, 38] 114% | viability [6, 40] 108% | viability [6, 41] 114% | viability [6, 42] 128% | viability [6, 43] 103% | viability [6, 44] 109%
active: AC50 [1] 16.6 µM | AC50 [7] 20.9 µM | AC50 [4] 5.9 µM | plate-normalised HSF1 focus index [5] 0.266 | viability [6, 39] 98.5%
-14.1: SSMD [5]
5820: cell count [10, 48]

O=C1[C@H](Cc2ccc(O)cc2)N2C(=O)CCN(C(=O)NCc3ccccc3)[C@H]2CN1Cc1cccc2ccccc12
inactive: plate-normalised HSF1 focus index [5] 1.09
active: AC50 [1] 4.17 µM | AC50 [7] 3.72 µM | AC50 [3] 3.32 µM
6950: cell count [5]
1.66: SSMD [5]

CO[C@@H]1[C@@H](O)[C@H](O)[C@@H](n2c3c(Cl)cccc3c3c4c(c5c6cccc(Cl)c6[nH]c5c32)C(=O)NC4=O)O[C@H]1CO
inactive: outcome [9]
active: AC50 [1] 0.105 µM | AC50 [7] 0.209 µM | AC50 [4] 2.63 µM

O=c1ccn([C@@H]2O[C@H](CO)[C@@H](O)[C@@H]2F)c(=O)[nH]1
inactive: outcome [1] | outcome [7] | outcome [3] | outcome [12] | outcome [4] | outcome [9]

N#Cc1ccc(COC[C@H]2O[C@@H](n3c(NCc4ccc(Cl)c(Cl)c4)nc4c(N)ncnc43)[C@H](O)[C@@H]2O)cc1
inactive: outcome [12]
active: AC50 [1] 14.8 µM | AC50 [7] 2.35 µM | AC50 [3] 18.6 µM | AC50 [4] 18.6 µM

COc1cc2ncnc(Nc3cccc(Cl)c3)c2cc1OC
0.126: z-score [11, 50]
inactive: fold change [10, 45] 1.29 and 1.02 and 0.9 | z-score [11, 49] -0.433
active: AC50 [1] 13.2 µM | AC50 [7] 18.7 µM | AC50 [3] 20.9 µM
0.693 and 0.941 and 0.779: fold change [10, 46]
2650 and 1830 and 6990: cell count [10, 47]
2060 and 1800 and 7760: cell count [10, 48]

CC(C)=CCC/C(C)=C/CC/C(C)=C/CSc1ccccc1C(=O)O
active: AC50 [7] 0.526 µM
2.56: SSMD [5]
6790: cell count [5]
inactive: outcome [1] | outcome [4] | outcome [9] | plate-normalised HSF1 focus index [5] 1.15
